Assay results as given in PubChem BioAssay (NCATS).
Several values for one entry are separate records, joined by “and”; a condition that tells them apart may be missing. Equal entries are not always repeated. Results filed as inconclusive are left out. Where a call stands in place of a potency, no number is given. A number with no mark means an inactive call. Activity calls are given as the source filed them. Calls come from the whole dose curve; as a rule, active = well fitted curve in the direction sought with a large enough effect; inconclusive = small, poorly fitted or top-dose-only effect, or another doubt; inactive = no such curve, though single readings can be large; an effect the other way counts as inactive or inconclusive.

Key:
[1] = Viability qHTS for spleen associated tyrosine kinase inhibitor (SYKi) naive MV4-11 cells (AID 1963823); note: nearly all actives have a fitted effect of over 40% in size
Procedure, shortened: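 CellTiter-Glo luminescence, 10 min room-temperature incubation, gave viability. Cells: naive MV4-11 (500/well), treated 72 hr at 37 C, 5% CO2.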

[2] = Viability qHTS for spleen associated tyrosine kinase inhibitor (SYKi) drug resistant MV4-11 cells (AID 1963824); note: nearly all actives have a fitted effect of over 35% in size
Procedure, shortened: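 SYK-inhibitor-resistant MV4-11 AML cells were seeded at 500 per well onto compound and cultured 72 hours (37 °C, 5% CO2). CellTiter-Glo was then added, and after 10 min at room temperature, luminescence gave viability.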

[3] = Cellular viability qHTS for adrenocortical cancer (ACC) cell line SW-13 (AID 1963989); conditions: SW-13 ACC cells viability, CellTiter-Glo, 48 h; activity (max response): active compounds read low; note: nearly all actives have a fitted effect of over 65% in size;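 for activity (max response): cells grown in serum-free medium with ITS supplement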
Procedure, shortened: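 Luminescent ATP read-out (CellTiter-Glo, 20 min at room temperature) measured metabolically competent SW-13 cells after 48 h compound treatment. Final concentrations spanned up to 46 uM; bortezomib served as positive control.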

[4] = Cellular viability qHTS for adrenocortical cancer (ACC) cell line NCI-H295R (AID 1963990); note: nearly all actives have a fitted effect of over 60% in size
Procedure, shortened: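 IC50 and maximal efficacy derive from four-parameter logistic modelling of titration curves, with reads scaled between DMSO-only wells (0%) and doxorubicin hydrochloride (100% inhibition). Compounds spanned up to 46 uM over 48 h.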
Potency is the fitted concentration of half-maximal effect.

Question: For `CO[C@@]12[C@H](COC(N)=O)C3=C(C(=O)C(C)=C(N)C3=O)N1C[C@@H]1N[C@@H]12`, which Potency [1] is on record?
Answer: The Potency was 119 nM (active) and 118 nM (active).

Question: What about the Potency [2] of the same molecule?
Answer: Its Potency is 0.0742 µM (active).

Question: And the activity (max response) [3]?
Answer: Its activity (max response) is 9.06% and -27.8%.

Question: And the Potency [4]?
Answer: The Potency was “inactive”.

Question: What does the source list for `Nc1ccc(S(=O)(=O)Nc2cnc3ccccc3n2)cc1`?
Answer: Potency [1]: inactive; Potency [2]: inactive; activity (max response) [3]: 8.58%; Potency [4]: inactive

Question: With `CCC(=O)NS(=O)(=O)c1ccc(-c2c(-c3ccccc3)noc2C)cc1` as the molecule, how does the Potency [1] read?
Answer: Its Potency is “inactive”.

Question: What about the Potency [2] of the same molecule?
Answer: The Potency was 8.2 µM (active).

Question: And the activity (max response) [3]?
Answer: The activity (max response) was -1.9%.

Question: And the Potency [4]?
Answer: The Potency was “inactive”.

Question: Which Potency [1] does the source give for `CC(=O)N[C@H]1[C@H](O[C@@H]2c3ccc(c(Cl)c3)Oc3cc4cc(c3O[C@@H]3O[C@H](CO)[C@@H](O)[C@H](O)[C@H]3NC(=O)CCCCCCCC(C)C)Oc3ccc(cc3Cl)C[C@H]3NC(=O)[C@H](N)c5ccc(O)c(c5)Oc5cc(O)cc(c5)[C@H](NC3=O)C(=O)N[C@H]4C(=O)N[C@H]3C(=O)N[C@@H]2C(=O)N[C@@H](C(=O)O)c2cc(O)cc(O[C@H]4O[C@H](CO)[C@@H](O)[C@H](O)[C@@H]4O)c2-c2cc3ccc2O)O[C@H](CO)[C@@H](O)[C@@H]1O` here?
Answer: The Potency was “inactive”.

Question: What about the Potency [2] of the same molecule?
Answer: The Potency was “inactive”.

Question: And the activity (max response) [3]?
Answer: Its activity (max response) is 11.6%.

Question: And the Potency [4]?
Answer: Its Potency is “inactive”.

Question: What does the source list for `Nc1c(NC/C=C\COc2cc(CN3CCCCC3)ccn2)c(=O)c1=O`?
Answer: Potency [1]: inactive; Potency [2]: inactive; activity (max response) [3]: 4.55%; Potency [4]: inactive

Question: With `CNC[C@H](O)[C@@H](O)[C@H](O)[C@H](O)CO` as the molecule, how does the Potency [1] read?
Answer: Its Potency is “inactive”.

Question: And the Potency [2]?
Answer: Its Potency is “inactive”.

Question: What about the activity (max response) [3] of the same molecule?
Answer: The activity (max response) was 1.47%.

Question: And the Potency [4]?
Answer: Its Potency is “inactive”.

Question: With `COc1ccc(Cl)cc1C(=O)NCCc1ccc(S(=O)(=O)NC(=O)NC2CCCCC2)cc1` as the molecule, how does the Potency [1] read?
Answer: The Potency was “inactive”.

Question: What about the Potency [2] of the same molecule?
Answer: Its Potency is “inactive”.

Question: What about the activity (max response) [3] of the same molecule?
Answer: The activity (max response) was -4.38%.

Question: And the Potency [4]?
Answer: The Potency was “inactive”.

Question: For `Cc1c(C)c2c(c(C)c1OC(=O)CCC(=O)OCCO)CC[C@@](C)(CCC[C@H](C)CCC[C@H](C)CCCC(C)C)O2`, which Potency [1] is on record?
Answer: Its Potency is “inactive”.

Question: What about the Potency [2] of the same molecule?
Answer: Its Potency is “inactive”.

Question: What about the Potency [3] of the same molecule?
Answer: The Potency was 18.4 µM (active).

Question: What about the Potency [4] of the same molecule?
Answer: The Potency was 13 µM (active).

Question: For `CCOc1ccc(NS(=O)(=O)c2ccc(N)cc2)nn1`, which Potency [1] is on record?
Answer: Its Potency is “inactive”.

Question: And the Potency [2]?
Answer: Its Potency is “inactive”.

Question: What about the activity (max response) [3] of the same molecule?
Answer: Its activity (max response) is 7.51%.

Question: And the Potency [4]?
Answer: Its Potency is “inactive”.

Question: With `Nc1ccc(C(=O)O)c(O)c1` as the molecule, how does the Potency [1] read?
Answer: Its Potency is “inactive”.

Question: What about the Potency [2] of the same molecule?
Answer: Its Potency is “inactive”.

Question: And the activity (max response) [3]?
Answer: The activity (max response) was 12.8%.

Question: And the Potency [4]?
Answer: Its Potency is “inactive”.

Question: For `O=C(O)CCCc1ccccc1`, which Potency [1] is on record?
Answer: Its Potency is “inactive”.

Question: What about the Potency [2] of the same molecule?
Answer: The Potency was “inactive”.

Question: What about the activity (max response) [3] of the same molecule?
Answer: The activity (max response) was 16.4%.

Question: And the Potency [4]?
Answer: The Potency was “inactive”.

Question: Which Potency [1] does the source give for `NC(=O)C1(N2CCCCC2)CCN(CCCN2c3ccccc3CCc3ccc(Cl)cc32)CC1` here?
Answer: The Potency was 8.41 µM (active).

Question: And the Potency [2]?
Answer: Its Potency is 8.41 µM (active).

Question: And the Potency [3]?
Answer: The Potency was 20.6 µM (active).

Question: What about the Potency [4] of the same molecule?
Answer: The Potency was 2.91 µM (active).

Question: Which Potency [1] does the source give for `CC(=O)c1cc2c(o1)C(=O)c1ccccc1C2=O` here?
Answer: The Potency was 1.18 µM (active).

Question: And the Potency [2]?
Answer: The Potency was 1.32 µM (active).

Question: What about the Potency [3] of the same molecule?
Answer: Its Potency is 3.16 µM (active).

Question: What about the Potency [4] of the same molecule?
Answer: The Potency was 0.891 µM (active).

Question: With `O=C(OCCN1CCOCC1)c1cccnc1Nc1cccc(C(F)(F)F)c1` as the molecule, how does the Potency [1] read?
Answer: Its Potency is “inactive”.

Question: What about the Potency [2] of the same molecule?
Answer: The Potency was “inactive”.

Question: What about the activity (max response) [3] of the same molecule?
Answer: The activity (max response) was -11.8%.

Question: What about the Potency [4] of the same molecule?
Answer: The Potency was “inactive”.

Question: What does the source list for `CNCC(O)c1ccc(O)c(O)c1` (stereo not given)?
Answer: Potency [1]: inactive; Potency [2]: inactive; activity (max response) [3]: 4.94%; Potency [4]: inactive

Question: What does the source list for `CCCCCCCCCCCCCCCC(=O)NCCO`?
Answer: Potency [1]: inactive; Potency [2]: inactive; activity (max response) [3]: 3.88%; Potency [4]: inactive

Question: What does the source list for `C[C@@H](O)[C@@H](C)Oc1nc(Nc2ccc(S(=N)(=O)C3CC3)cc2)ncc1C(F)(F)F` (stereo not given in full)?
Answer: Potency [1]: 3.32 µM (active); Potency [2]: 11.8 µM (active); activity (max response) [3]: 4.29%; Potency [4]: inactive

Question: What does the source list for `C[C@]12CCC(=O)C=C1CC[C@@H]1[C@@H]2[C@@H](O)C[C@@]2(C)[C@H]1CC[C@]2(O)C(=O)COC(=O)CCC(=O)O`?
Answer: Potency [1]: inactive; Potency [2]: inactive; activity (max response) [3]: 3.9%; Potency [4]: inactive

Question: Which results are given for `Cc1c(O)cccc1C(=O)N[C@@H](CSc1ccccc1)[C@H](O)CN1C[C@H]2CCCC[C@H]2C[C@H]1C(=O)NC(C)(C)C`?
Answer: Potency [1]: 23.7 µM (active); Potency [2]: 13.3 µM (active); Potency [3]: 20.6 µM (active); Potency [4]: 6.51 µM (active)

Question: For `CC(C)(O)c1coc(S(=O)(=O)NC(=O)Nc2c3c(cc4c2CCC4)CCC3)c1`, which Potency [1] is on record?
Answer: The Potency was “inactive”.

Question: What about the Potency [2] of the same molecule?
Answer: The Potency was “inactive”.

Question: What about the activity (max response) [3] of the same molecule?
Answer: The activity (max response) was 5.8%.

Question: What about the Potency [4] of the same molecule?
Answer: The Potency was “inactive”.
